# Source: PubChem BioAssay
# Many of the other results were omitted from the sample, so hits are more common in it than they were.
# Dicer processing: human Dicer pre-microRNA cleavage inhibition. Q9UPY3. cat-ELCCA pre-miR-21 Dicer processing, chemiluminescence; active compounds read high. z-score at 25 µM. actives 6% (n = 47,000). AID 1347074; in the data active = z-score above about 3, passing the limit was not always enough;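 also: plate controls were vehicle for no effect and no enzyme for full effect; higher signal means more uncleaved substrate so more Dicer inhibition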
# An asterisk follows results filed as active.
SMILES,Dicer processing
O=C1c2ccccc2C(=O)N1CN1CCN(C(c2ccccc2)c2ccccc2)CC1,0.49
N#Cc1nc(-c2ccc(F)cc2)oc1N1CCOCC1,-0.48
Cc1c(SCC(=O)Nc2ccc(Br)cc2)c(=O)[nH]c2cc3c(cc12)OCO3,-1.93
Cc1cc(OS(=O)(=O)CS(=O)(=O)Oc2cc(C)c(Cl)c(C)c2)cc(C)c1Cl,-0.21
CCCCc1ccc(N=CNO)c(C)c1,4.02*
CN1c2ccccc2C(=O)/C(=C/N=S(C)(C)=O)S1(=O)=O,-0.22
O=c1c2c(n3nnnc3n1Cc1ccccc1)-c1ccccc1CC21CCCCC1,3.21*
Cc1ccc(C)n1CCN1CCN(C(=O)CSc2nc3ccccc3nc2N2CCOCC2)CC1,3.05*
Nc1ncc(-c2nnnn2-c2ccc(F)cc2)c(C(F)(F)F)n1,1.75
CC(CO)(CO)NC(=S)Nc1ccc(F)cc1,5.78*
COc1ccc(NC(=O)C(C)C2SC(=O)NC2=O)cc1 (stereo not given),0.13
Cc1ccc(C)n1-c1ccc(Cl)cc1C(=O)O,12.3*
CN(C)c1scc(-c2ccccc2)c1C#N,15*
CCCOc1c(Cl)cc(C(=O)O)cc1Cl,-0.81
O=S(=O)(Nc1ccc(O)c(-c2c(O)ccc3ccccc23)c1)c1ccc(Cl)cc1,8.46*
CC(C)(C)SCCN=C(Nc1ccc(Cl)cc1)c1ccccc1Cl,-2.68
Cc1nc(N2CCN(Cc3ccc4c(c3)OCO4)CC2)[nH]c(=O)c1C,3.23*
Cc1c(N)cccc1-c1nc2ccccc2o1,0.93
COc1cc(OC)cc(-c2nc3n(n2)C(c2ccc(F)cc2)C2=C(CCCC2=O)N3)c1 (stereo not given),1.96
O=c1oc2c(Br)cc(NS(=O)(=O)c3ccc(Cl)cc3)cc2s1,12.8*
COC(=O)c1c(NC(=O)c2c(C)cc(C)cc2C)sc2c1C(C(=O)OC)CC2 (stereo not given),1.12
C#CCOC(=O)CCCN1C(=O)c2cccc3cccc(c23)C1=O,-1.49
Cc1cc2n(n1)C(c1ccc(O)cc1)Nc1ccccc1-2 (stereo not given),1.42
CN(C)CCNc1nc2c(c(=O)n(C)c(=O)n2C)n1CC(O)COc1ccccc1 (stereo not given),-1.34
COC(=O)c1cnc(N/N=C/C=C/c2ccccc2)nc1C(F)(F)F,1.28
SMILES,Dicer processing
O=C(Nc1cc(Cl)cc(Cl)c1)OC1CN(C(c2ccccc2)c2ccccc2)C1,0.41
COc1ccccc1C1C(C(=O)OCC2CCCO2)=C(C)NC2=C1C(=O)CC(C)(C)C2 (stereo not given),0.12
O=C(O)c1cc2cc(Cl)cc(Br)c2oc1=O,-0.55
COc1cccc(C2Nc3ccc(C)cc3-c3cc(C)nn32)c1OC (stereo not given),1.95
CC1CC(C)CN(c2nc3nonc3nc2Nc2ccc3c(c2)OCO3)C1 (stereo not given),0.59
CC(C1CC1)N(C(=O)c1ccccc1)c1ccccc1 (stereo not given),-1.69
O=C1C(=O)N(Cc2cccnc2)C(c2ccc(Cl)cc2)/C1=C(\O)c1ccccc1 (stereo not given),0.33
COc1ccc(C2C(C#N)=C(N)Oc3n[nH]c(-c4ccccc4)c32)cc1 (stereo not given),-5.35
Cc1cc(C)nc(SCC(=O)N2c3ccccc3CCc3ccccc32)n1,1.65
OCC(CO)(CO)NC(=S)Nc1ccc(F)c(Cl)c1,0.43
COc1cccc2c1OC(c1ccncc1)N1N=C(c3cc(C)ccc3O)CC21 (stereo not given),2.54
COc1ccc(C2c3c(oc4ccccc4c3=O)C(=O)N2c2nccs2)cc1OC (stereo not given),-0.57
CCOC(=O)c1c(NS(=O)(=O)c2ccc(C)cc2)sc(C)c1-c1ccccc1,-0.68
COC(=O)CCCN1C(=O)NC2NC(=O)NC21 (stereo not given),0.72
CCOC(=O)COc1ccc2c(=O)c(Oc3ccc(C(C)(C)C)cc3)coc2c1,-0.02
O=C(CSc1nc(-c2ccco2)cc(C(F)(F)F)n1)N1CCN(c2cccc(Cl)c2)CC1,0.7
Cc1nccc(-c2cccc(N/N=C(\C#N)S(=O)(=O)c3ccccc3)c2)n1,10.2
CCc1ccc(-n2nnnc2/C=C/N(C)C)cc1,1.7
Cc1ccc2c(N)c(C(=O)c3ccc(-c4ccccc4)cc3)sc2n1,3.25*
O=c1[nH]c2c(cnn2-c2ccccc2)c(=O)n1-c1ccc(Cl)c(Cl)c1,2.33
O=c1nc(Nc2ccccc2)c2ccccc2[nH]1,1.55
Clc1ccc(Sc2c(-c3ccccc3)nc3sccn23)cc1,0.4
O=C(NCC1CCCO1)C1CC(c2cccc(Br)c2)=NO1 (stereo not given),-0.95
CC(C)(O)C#Cc1ccc(/C=N/O)cc1,0.25
CSC1=NCC(=O)N1CCc1c[nH]c2ccccc12,2.47
SMILES,Dicer processing
O=C(c1cnc2cc(-c3ccccc3)nn2c1)c1cc(F)ccc1O,-1.14
CCOC(=O)CSc1nc(C)c2cc(OC)ccc2n1,3.57*
COc1cc(Cl)c(NC(=O)c2c(C)noc2C)c(OC)c1,-0.88
CCN(CC)c1ncnc2c1[nH]c1ccccc12,1.85
CSC(SC)=C(C#N)C(=O)c1cccc(C(F)(F)F)c1,5.06*
Cc1cccc(-c2nc3cc(Cl)ccc3c(=O)o2)c1,-1.72
CN(C)CC1(CC(OC(=O)c2ccc([N+](=O)[O-])cc2)c2cccc(F)c2)CCCCC1 (stereo not given),0.28
c1ccc2c(c1)nc(NCc1ccncc1)n2CCN1CCCCC1,2.57
O=C(O)c1cc(Cl)ccc1I,-1.49
